Experimental findings from PubChem BioAssay AID430 (Sanford-Burnham Center for Chemical Genomics, 2006) are described below.

The campaign covered roughly 63,000 compounds. About 1,100 (1.7%) were called active. The entries come from a sample that favours actives as a whole. Results with a measured potency or affinity are listed apart. A number with no mark means an inactive call. Rule as the data show it: active = cytotoxicity above about 50%; inactive = the rest.

The nature of the assay: cytotoxicity in HPDE-C7 cells, cell-based, fluorescence, HTS (AID 430).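 Also: cells exposed to compound for 48 hours before viability readout; 0% = vehicle and 100% = reference cytotoxic drug.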 The conditions noted are these: HPDE-C7 pancreatic duct cells viability, at 10 µM, hits give high values.
Regarding `CC(CCc1ccccc1)NC(=O)C1CCN(S(=O)(=O)N2CCCCC2)CC1` (stereo not given), the cytotoxicity is -21.3%.

Consider `COC(=O)c1ccc2c(=O)n(CCC3=CCCCC3)c(SCC(=O)N3CCCC3)nc2c1`, for which the cytotoxicity is -13.9%. For the compound `COc1ccc(-c2nnc(NC(=O)c3ccccc3C)o2)cc1`, the cytotoxicity was 1.9%. In the case of `COc1ccc(OC)c(NS(=O)(=O)c2ccc3c(c2)CCC(=O)N3)c1`, the cytotoxicity is 3.3%.

As for `O=C(CCn1c(=O)oc2ccccc21)N1CCN(c2ccccc2F)CC1`, the cytotoxicity is 1.4%. With `CN(C)CCN1C(=O)C(O)=C(C(=O)c2ccco2)C1c1ccccc1F` (stereo not given), the cytotoxicity is -4.8%.

On to `C=CCNC(=O)C1CC(c2cccc(OC)c2)=NO1` (stereo not given), for which the cytotoxicity is -8.4%. For the compound `CCCOc1ccc(NC2=CC(=O)CC(C)(C)C2)cc1`, the cytotoxicity was -2.4%. `CC(=O)Nc1ccc(S(=O)(=O)NCC2CCC(C(=O)N3CCCCCC3)CC2)cc1` (stereo not given): the cytotoxicity was -6.2%.

With `CCOC(=O)N1CCN(CC(=O)Nc2cc(OCC)ccc2OCC)CC1`, the cytotoxicity is -9.8%. With `CCOC(=O)c1oc2cc(O)c(CC)cc2c(=O)c1-c1ccc2c(c1)OCCO2`, the cytotoxicity is 0.2%. To `COc1ccc(-c2oc3ncn4nc(COc5ccccc5)nc4c3c2-c2ccc(OC)cc2)cc1` belongs 54.9% (active); to `CCc1nc(SCC(=O)N2CCN(C(=O)c3ccco3)CC2)c2c3c(sc2n1)CCCC3`, 3%. For `COc1cccc(-c2nnc3sc(-c4ccco4)nn23)c1`, the cytotoxicity was 58% (active). For `CCOc1ccccc1NC(=O)CN(c1cc(C)cc(C)c1)S(=O)(=O)c1c(C)noc1C`, the cytotoxicity was 6.7%. Regarding `CCN1CCN(c2ccc(NC(=O)COc3ccccc3Cl)cc2)CC1`, the cytotoxicity is -13.4%. Consider `Cc1ccc(-c2nn3c(C)nnc3s2)cc1NC(=O)c1ccc(Br)o1`, for which the cytotoxicity was -10.8%. As for `O=C(Nc1ccc(-c2nc3ccccc3o2)cc1)c1ccc2c(c1)OCO2`, the figure is 2%; as for `CCOc1ccccc1NC(=O)CN(c1ccc(OC)cc1)S(=O)(=O)c1c(C)noc1C`, 66.8% (active); as for `Cn1c(-c2nonc2NC(=O)c2ccc(C(C)(C)C)cc2)nc2ccccc21`, -0.1%.

As for `CSCCC(NC(=O)c1cc(CC(C)C)oc1C)C(=O)O` (stereo not given), the cytotoxicity is -17.8%. As for `CSCSC1=C(C#N)C(c2ccc(Cl)cc2)C(C(C)=O)=C(C)N1` (stereo not given), the figure is -18.3%; as for `COc1ccc(NC(=O)CN(C)S(=O)(=O)c2cccc3cccnc23)cc1`, -4.1%.

Turning to `COc1ccc(OC)c(CC(NC(C)=O)C(=O)NC2CCN(c3nc(C)cc(C)c3C#N)CC2)c1` (stereo not given), the cytotoxicity is -6.9%. Consider `CCOC(=O)N1CCN(C(=O)CSc2nnc(Cn3c(=O)sc4ccccc43)n2C)CC1`, for which the cytotoxicity is -4.9%. As to `Cc1cccc(N2CCN(C(=O)Cc3c(C(=O)O)[nH]c4ccc(Cl)cc34)CC2)c1C`, the cytotoxicity was 76.3% (active). For the compound `Cc1ccc2[nH]c(=O)c(CN(Cc3nnnn3C3CCCC3)C3CCCCC3)cc2c1`, the cytotoxicity was 9.3%.

Take `O=S(=O)(Nc1cccc(-c2cn3ccsc3n2)c1)c1ccc(F)cc1`: the cytotoxicity was 33.8%. `CCCn1c(C)nc2c(c1=O)c1nc3ccccc3nc1n2-c1ccc2c(c1)OCCO2`: the cytotoxicity was 51.4% (active).

Take `Cc1cccc(NC(=O)Nc2ccc(C#N)cc2)n1`: the cytotoxicity was -0.1%.

In the case of `COc1ccc(NC(=O)c2cc(-c3ccccc3OC)on2)cc1`, the cytotoxicity was 54.3% (active).

Consider `CCOC(=O)c1cn(CC)c2ccc(S(=O)(=O)N3CC(C)CC(C)C3)cc2c1=O` (stereo not given), for which the cytotoxicity was -2%. To `Cc1ccc(S(=O)(=O)N2CCC(C(=O)Nc3nnc(COc4ccccc4)s3)CC2)cc1` belongs -3.6%. As to `COc1ccccc1N1CCN(c2nc(-c3ccccc3)cc(C(F)(F)F)n2)CC1`, the cytotoxicity was 10.1%. As for `COc1ccc(CC(=O)NCc2ccccc2Cl)cc1S(=O)(=O)N1CCOCC1`, the figure is 1.1%; as for `O=c1oc2cc(O)ccc2c2oc3cc(O)ccc3c12`, 9.7%. In the case of `Cc1nn(Cc2ccc(Cl)cc2)c(C)c1NC(=O)c1cc(-c2ccc3c(c2)OCO3)on1`, the cytotoxicity was 35.4%. For `CCCS(=O)(=O)N1CCC(C(=O)N2CCC(Cc3ccccc3)CC2)CC1`, the cytotoxicity was 79.7% (active). For `CC(C)(C)c1cc(C(=S)N2CCN(CCO)CC2)cc(C(C)(C)C)c1O`, the cytotoxicity is -4.1%. As for `O=C1NC(c2ccccc2)(C(F)(F)F)SC2=NCCCN12` (stereo not given), the figure is -2.2%; as for `Cc1ccccc1-n1nc2c(c1NC(=O)COc1ccc(Cl)cc1)CS(=O)C2` (stereo not given), 10%; as for `COc1cc(C2=NOC(C(=O)NCc3ccc(F)cc3)C2)cc(OC)c1OC` (stereo not given), 63.4% (active). Regarding `Cc1ccc(NS(=O)(=O)c2cccc(C(=O)Nc3cc(C)on3)c2)cc1`, the cytotoxicity is -4.8%.

Regarding `CC(C)(C)c1[nH]nc2c1C(c1cccnc1)C(C#N)=C(N)O2` (stereo not given), the cytotoxicity was -9.6%. Turning to `O=S(=O)(NCCOc1ccc(F)cc1)c1ccc2c(c1)OCCO2`, the cytotoxicity was -5.3%. For `Cc1cc(Nc2ccccc2)n(-c2nc3ccccc3[nH]2)n1`, the cytotoxicity is 4%. As to `O=C1NC(c2ccc3c(c2)OCO3)Nc2ccccc21` (stereo not given), the cytotoxicity was 10.6%. Turning to `Cc1cccc(N2CCN(C(=O)C3CCCN(S(=O)(=O)c4c(C)noc4C)C3)CC2)c1C` (stereo not given), the cytotoxicity is -2%.

Consider `Cc1cc(C(=O)Nc2sc3c(c2C#N)CCC3)no1`, for which the cytotoxicity is 53.5% (active). As for `CCOc1ccc(-c2nnn(CC(=O)Nc3cc(OC)cc(OC)c3)n2)cc1OCC`, the figure is 8%; as for `COc1cc(OC)cc(C(=O)N2CCC(n3c(C)nc4cc(F)ccc43)CC2)c1`, 3%; as for `Cc1onc(-c2ccccc2)c1C(=O)NCc1cccnc1`, 4.9%. Turning to `O=C(O)C1CCCN(S(=O)(=O)c2ccc(F)cc2)C1` (stereo not given), the cytotoxicity is -13.4%. Turning to `CCC(=O)Nc1nonc1-c1nc2ccccc2n1Cc1ccccc1`, the cytotoxicity was 6.6%. Take `CC(=O)N1CCN(C(=O)COc2ccc(Br)cc2)CC1`: the cytotoxicity was 4.1%. Turning to `O=S(=O)(c1ccc(Br)s1)N1CCN(c2ccccc2)CC1`, the cytotoxicity is -10.8%.

Take `COc1ccc(CN2CCC(=O)NC2=O)cc1`: the cytotoxicity was 6.7%.

As for `CCOc1ccc2nc(C)cc(C(=O)O)c2c1`, the cytotoxicity was 33.6%. With `CCCc1nc(SCC(=O)N2CCN(c3ccccc3)CC2)c2c(=O)n(C)c(=O)n(C)c2n1`, the cytotoxicity was 0%. With `CCOC(=O)C1=C(C)NC(C)=C(C(=O)OCC)C1C(=O)OCC(=O)N1CCC(C)CC1`, the cytotoxicity was 0%. With `COc1cccc(-c2nc(=S)c3c(n2Cc2ccco2)CCCC3)c1`, the cytotoxicity is -22.8%. With `CC(=O)c1sc(-c2c(C)nc3sccn23)nc1C1CCCC1`, the cytotoxicity is 4.9%. As for `CCCCNc1cc(C)nc(NCc2ccccc2)n1`, the cytotoxicity is 84.4% (active). For `O=C(c1cc(-c2cccs2)on1)N1CCN(c2ccc(F)cc2)CC1`, the cytotoxicity is 11.3%. Take `CCCSc1nnc(NC(=O)c2sc3nc(-c4cccs4)ccc3c2N)s1`: the cytotoxicity was 41.2%.

Regarding `Cc1c(C(=O)N2CCCC2)oc2c1-c1[nH]ncc1CC2`, the cytotoxicity was 1%. For `CCOc1ccc(NC(=O)CSc2nnc(Cc3cccn3C)n2-c2ccc(OC)cc2)cc1`, the cytotoxicity is -17.3%. On to `N=c1c2c(-c3ccccc3)c(-c3ccccc3)oc2ncn1CCN1CCOCC1`, for which the cytotoxicity is 29.3%. Take `O=C(CS(=O)(=O)c1ccccc1)N1CCCCCC1`: the cytotoxicity was -5.2%.

As for `CCCCS(=O)(=O)C(=C1Nc2ccccc2N1)S(=O)(=O)CCCC`, the cytotoxicity is -0.6%. Consider `CCOC(=O)CSc1nc(N)c(C#N)c(-c2ccc(OC)cc2)c1C#N`, for which the cytotoxicity is -6.1%. As for `Cc1nc(NC2=NCN(Cc3ccc4c(c3)OCO4)CN2)nc2ccccc12`, the cytotoxicity was 2.1%. In the case of `Cc1cccc(-n2c(SCC(=O)Nc3nonc3C)nnc2-c2ccoc2C)c1`, the cytotoxicity was -16.1%. `COc1ccc(C(CNC(=O)Cc2cc(OC)c(OC)c(OC)c2)N2CCCC2)cc1` (stereo not given): the cytotoxicity was -31.8%.

Regarding `CC(C)(C)n1nnnc1C(c1cccs1)N(Cc1ccccc1)Cc1ccco1` (stereo not given), the cytotoxicity is -4.3%. For the compound `CC1(C)Cc2c(C#N)c(N3CCN(C(=O)c4ccccc4)CC3)nc(-c3ccco3)c2CS1`, the cytotoxicity was 11.4%. To `Cc1noc(C(=O)Nc2sc3c(c2C#N)CCC3)c1Cl` belongs 19%; to `Nc1c(S(=O)(=O)c2cccs2)c2nc3ccccc3nc2n1/N=C/c1cccc(O)c1`, 64.6% (active); to `Fc1ccccc1CSc1nnnn1-c1ccc2c(c1)OCO2`, -2%.

As to `Cc1ccc(-c2cc(-c3ccc(Cl)cc3)c(C#N)c(N)n2)o1`, the cytotoxicity was 64.4% (active). In the case of `C/C(CC(O)c1ccc2ccccc2n1)=N/O` (stereo not given), the cytotoxicity was 0.7%.

For the compound `Cc1ccc2nc(NCc3ccccc3)[nH]c2c1`, the cytotoxicity is 70.4% (active). Regarding `COc1cccc(C2C=C(c3ccc(Br)s3)Nc3ncnn32)c1OC` (stereo not given), the cytotoxicity is -9.3%. As for `C(=C\CSc1nnnn1-c1ccccc1)/CSc1nnnn1-c1ccccc1`, the figure is -4.4%; as for `COc1ccc(NC(=O)N2CCCC2)cc1OC`, -16.9%. In the case of `CCC(Sc1nncn1C)C(=O)Nc1nnc(-c2ccccc2Cl)s1` (stereo not given), the cytotoxicity is 3.8%. Take `O=C(CSc1nnc(C23CC4CC(CC(C4)C2)C3)o1)Nc1ccc(N2CCOCC2)c(Cl)c1`: the cytotoxicity is -10%. To `COc1ccc(N2CCN(CC(=O)Nc3nnc(-c4ccccc4)s3)CC2)cc1` belongs 50.3% (active). To `CCCSc1nnc(Sc2nnnn2-c2ccccc2)s1` belongs 81% (active); to `COc1ccc(C2C(C(C)=O)=C(O)C(=O)N2C)c(OC)c1` (stereo not given), 6.1%; to `COc1ccc(CCNC(=O)Cn2c(=O)n(Cc3ccco3)c(=O)c3ccc(Cl)cc32)cc1OC`, 13.9%. With `Cc1cc(Nc2nc3ccccc3[nH]c2=O)n(-c2ccccc2)n1`, the cytotoxicity was 8%. In the case of `C=CCOC(=O)c1[nH]c2c(c1C)C(=O)CC(c1ccco1)C2` (stereo not given), the cytotoxicity is 74.9% (active). With `COC(=O)c1sc(N)c(C(=O)OC)c1COC(=O)c1c(C)noc1C`, the cytotoxicity was 64.9% (active). As for `CCN(CC)S(=O)(=O)c1ccc(-c2nnc(SCC(=O)c3ccc(OC)cc3)o2)cc1`, the figure is -7.3%; as for `c1ccc2c(Cn3ccnc3)c[nH]c2c1`, -14%; as for `Cc1ccc(/C(O)=C2\C(=O)C(=O)N(CC(C)O)C2c2ccc(N(C)C)cc2)cc1` (stereo not given), 0%. For `O=C(NCC1CCCO1)c1sc(=S)n2c1[nH]c(=O)c1ccc(C(=O)N3CCCCC3)cc12` (stereo not given), the cytotoxicity is -5.8%.

In the case of `CCn1c2ccccc2c2cc(NC(=O)CSc3nnc(-c4ccccc4OC)n3N)ccc21`, the cytotoxicity is 57.2% (active).

Regarding `O=C(Nc1ncccc1Cl)c1cccc(F)c1`, the cytotoxicity was 62.6% (active).
